# Screening results as filed in PubChem.
# Rows were chosen to be rich in hits. Some 6.6% of all compounds tested hit in one or more screens of this group.
# HT1080 IDH1KD tx: kills HT-1080 cells with IDH1 knockdown; HT-1080 IDH1 knockdown viability, ATP luminescence, 48 h; Potency, µM (series often up to 46.1 µM), for inactives: top-dose activity, negative = toxicity, usual class: cytotoxic; hit rate 2% among 360,000;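 note: 0% = DMSO wells and -100% = cell-free medium wells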
#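 Assay cells: HT-1080 with IDH1 knockdown, 750 per well, RPMI/5% FBS. Exposure: 48 h at 37 °C following 2 h pre-incubation. Read: CellTiter-Glo luminescence; fitted concentration-response, curve class assigned.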
# KB-V1 MDR tox: kills drug-selected multidrug resistant KB-V1 cells; hit rate 3.4% among 400,000; Potency, µM (doses to about 46.1 µM), hits mostly cytotoxic; AID 1347076; KB-V1 MDR cells viability, CellTiter-Glo, 72 h; note: % is set by controls: 0 for no effect and ±100 for the full control effect; nearly all actives have a fitted effect of over 60% in size
#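 KB-V1, DMEM (no phenol red) + 10% FBS; cpd pin-transferred, titration series; 72 h, 37 degrees C; CellTiter-Glo, luminescence. Data normalized, curve-fit.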
# TGFb SMAD3 inh: inhibitors of TGF-b signaling. Potency, µM (series often up to 46.1 µM), inactives show at the top dose activity, negative = inhibition, hits mostly inhibitors. hit rate 1.2% among 410,000. HepG2 CAGA-GFP TGF-b/SMAD3 reporter, GFP fluorescence, 18 h; TGF-beta stimulated, 500 pg/mL final; note: % is set by controls: 0 for no effect and ±100 for the full control effect; nearly all actives have a fitted effect of over 65% in size
#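 Read-out: total well GFP (ex488/em500-530) summed from mean per-cell fluorescence. Cells: HEPG2 CAGA-GFP, 1% FBS DMEM, 18 h at 37 degrees C with 500 pg/mL final TGF-beta. Unstimulated wells served as the full-inhibition control; stimulated DMSO wells = 0%.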
# HepG2 viability: counter-screen for TGF-b inhibitors: cytotoxicity in HepG2 cells | HepG2 CAGA-GFP viability, ATP luminescence, 18 h | Potency, µM (top dose mostly 46.1 µM), for the others: top-dose activity change, negative = cytotoxicity, most hits filed as cytotoxic | hit rate 0.76% among 410,000 | AID 588856
#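 CellTiter-Glo luminescence gave cytotoxicity after 18 hours at 37 degrees C. The cells were HepG2 CAGA-GFP in 1% FBS DMEM, stimulated with 500 pg/mL TGF-beta after compound addition. %Activity was normalised to no-cell wells (complete cell-killing) and DMSO (no toxicity), and curves were fitted and classified.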
# HT1080NT lethal: kills 2HG-producing HT-1080-NT fibrosarcoma cells | HT-1080-NT fibrosarcoma viability, CellTiter-Glo ATP luminescence, 48 h | hit rate 1.6% among 360,000 | Potency, µM (series often up to 46.1 µM), without a hit: top-dose activity, negative = less viability, most hits filed as cytotoxic;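 note: NT is the 2HG producing partner of a matched IDH1 knockdown line; 0% = DMSO-treated cells and -100% = media-only wells without cells; nearly all actives have a fitted effect of over 55% in size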
#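 750 cells/well, RPMI + 5% FBS; 2 h settle, compound pin-transfer, 48 h at 37 degrees C. CellTiter-Glo 10 min RT, luminescence. Normalized to DMSO and media-only wells.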
# KB-3-1 cytotox: kills parental KB-3-1 adenocarcinoma cells; AID 1347075; hit rate 1.4% among 400,000; Potency, µM (top dose mostly 46.1 µM), most hits filed as cytotoxic; KB-3-1 viability, CellTiter-Glo ATP luminescence, 72 h; note: % is set by controls: 0 for no effect and ±100 for the full control effect; nearly all actives have a fitted effect of over 60% in size
#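 KB-3-1 cells, DMEM (no phenol red) + 10% FBS; compound by pin transfer, 72 h, 37 °C. Readout: CellTiter-Glo luminescence after 10 min. Data normalized, curve-fitted.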
# * hit, by the source's call; i = inactive; ? = inconclusive; · = not tested or not shown; ! = repeats disagree. Calls come from the whole dose curve; as a rule, active = well fitted curve in the direction sought with a large enough effect; inconclusive = small, poorly fitted or top-dose-only effect, or another doubt; inactive = no such curve, though single readings can be large; an effect the other way counts as inactive or inconclusive. Potency is the fitted concentration of half-maximal effect.
SMILES,HT1080 IDH1KD tx,KB-V1 MDR tox,TGFb SMAD3 inh,HepG2 viability,HT1080NT lethal,KB-3-1 cytotox
Oc1ccc(Cl)cc1N=Cc1sc2ccccc2c1Cl,?,i,-27.1%,-29.8%,?,?
COc1cccc(CN(C)C(=O)c2ccc(OCC(=O)Nc3cccc(C(F)(F)F)c3)c(OC)c2)c1,?,4.11µM*,-26.4%,-62.8%,?,?
O=S(=O)(c1ccccc1)c1nc(-c2ccco2)oc1NCc1cccnc1,0.2%,?,-7.2%,11.2µM*,1.4%,i
COc1cccc2sc3cc(C#CC4(O)CCCCC4)ccc3c(=O)c12,?,i,7.08µM*,7.08µM*,?,i
Cn1c(COc2ccccc2O)[n+](C)c2ccccc21,-0.4%,i,6.3%,11.4%,-0.1%,i
COc1ccc([N+](=O)[O-])cc1NC(=O)Nc1cccc(Cl)c1,-5.4%,2.91µM*,0.0%,-25.1%,-19.9%,5.17µM*
CS(=O)(=O)c1ncc(Cl)c(C(=O)Nc2ccc(OC(F)F)cc2)n1,13µM*,?,?,-96.0%,?,?
COc1cc(O)c(C(CC(=O)N2CCC(Cc3ccccc3)CC2)c2ccc(OC)c(OC)c2)c(OC)c1 (centres undefined),·,?,·,·,·,i
Cc1noc(Cn2c(=O)c3ccccc3n(CC(=O)Nc3ccc(C(C)C)cc3)c2=O)n1,·,i,?,-51.7%,·,i
CC(C)Nc1cc(C(C)(C)C)nc2c(-c3ccccc3)cnn12,?,i,?,-23.7%,?,i
COc1ccc(N(Cc2cc3cccc(C)c3[nH]c2=O)C(=O)c2cccc(Cl)c2)cc1,·,?,-28.6%,-20.1%,·,i
CN(Cc1nc(-c2ccncc2)no1)S(=O)(=O)c1ccccc1,-2.9%,i,-10.5%,-12.0%,0.6%,i
Fc1ccc(/C=C/c2ccc3ccccc3n2)cc1,·,i,?,-30.4%,·,11.6µM*
COc1ccc(-n2c(C)cc(C(=O)CN3C(=O)c4ccccc4C3=O)c2C)cc1,-1.6%,i,28.1%,20.6%,-21.0%,i
COc1ccc(NS(=O)(=O)c2cc(NC(=O)[C@@H](NC(=O)c3ccccc3)C(C)C)ccc2C)cc1,?,?,?,-3.5%,?,8.2µM*
CC(C)c1ccc(/C=N/Nc2ccc(C(=O)O)cc2)cc1,5.2%,i,-0.7%,2.8%,2.3%,i
COc1ccc(CCN2C(=O)c3[nH]nc(-c4ccccc4O)c3C2c2cccc(Cl)c2)cc1 (centres undefined),11.6µM*,?,?,-92.1%,23.1µM*,18.4µM*
O=[N+]([O-])c1ccc(COc2ccc(-c3[nH]ncc3-c3ccccc3)c(O)c2)cc1,?,?,?,-65.4%,?,?
Cc1ccc(C2(C)NC(=O)N(CC(=O)c3ccc(Cl)s3)C2=O)cc1 (centres undefined),-0.2%,20.6µM*,-2.7%,1.6%,2.2%,i
O=c1ccn([C@@H]2O[C@H](CNCc3ccccc3OCc3ccc(Cl)cc3Cl)[C@@H](O)[C@H]2O)c(=O)[nH]1,-13.7%,i,?,-36.3%,-17.6%,i
COc1ccc(/C=N/NC(=O)c2cc(OC)c(OC)c(OC)c2)cc1CN1CCc2cc(OC)c(OC)cc2C1C (centres undefined),13µM*,?,?,-33.8%,?,?
COc1c(CC=C(C)C)cc(C2CC(=O)c3c(O)cc(O)cc3O2)cc1CC=C(C)C (centres undefined),?,?,14.1µM*,15.8µM*,?,i
COc1cccc2c1cc1c(=O)n(CC(=O)N3CCN(c4cccc(C(F)(F)F)c4)CC3)nc(C)n12,·,·,0.0%,-24.0%,·,·
CCCC1C(=O)Nc2ccccc2N1C(=O)c1cccc(C)c1 (centres undefined),-5.0%,?,0.0%,-9.7%,-2.8%,?
c1ccc(COc2cccc(-c3cc4nc(NCCc5ccncc5)ccn4n3)c2)cc1,23.1µM*,i,?,-62.6%,18.4µM*,?
SMILES,HT1080 IDH1KD tx,KB-V1 MDR tox,TGFb SMAD3 inh,HepG2 viability,HT1080NT lethal,KB-3-1 cytotox
CCc1ccc(Cn2c(CNS(=O)(=O)c3ccc(F)c(Cl)c3)nc3cccnc32)cc1,·,·,?,-28.9%,·,·
CC(=O)Nc1cc(-c2ccccc2CN(C)C)cn2c(-c3ccc(F)c(Cl)c3)cnc12,0.0%,i,?,-68.3%,14.0%,i
CCn1c(=O)c(C(=O)NCCN2CCCCC2)c(O)c2ccccc21,18.4µM*,i,-9.6%,-27.0%,?,?
Cc1ccccc1NC(=O)c1ccc(CN2CCc3ccccc3C2)cc1,-27.6%,?,0.0%,-22.9%,-25.4%,10.3µM*
Cc1cc(N/N=C/c2ccc(Cl)cc2)nc(NCc2ccccc2)n1,-20.7%,?,?,-60.4%,-3.8%,i
O=C(Cn1cc(C(F)(F)F)ccc1=O)N/N=C/c1ccccc1O,14.6µM*,i,-23.7%,-46.9%,?,i
COc1ccc(-c2nc(C)c(CCNS(=O)(=O)c3ccc(F)cc3)s2)cc1OC,·,9.2µM*,1.6%,-31.5%,·,?
CCCOC(=O)CSc1nnc(-c2ccccc2)o1,·,i,8.9%,-21.1%,·,i
COc1ccc2[nH]c(C)c(C(=O)CN3CCN(C/C=C/c4ccccc4)CC3)c2c1,-0.9%,i,-2.7%,-39.3%,-0.9%,i
Cc1onc(-c2ccccc2Cl)c1C(=O)N1CCN(C/C=C/c2ccccc2)CC1,-26.4%,14.6µM*,?,-43.4%,8.7%,i
COc1ccc(N(C(=O)c2ccccc2C)S(=O)(=O)c2cccs2)cc1,0.92µM*,1.3µM*,-18.1%,-4.1%,0.92µM*,0.82µM*
CC1C(=O)N(Cc2cn(CCC3OCCCO3)nn2)CCS(=O)(=O)N1Cc1ccc(-c2ccc(Cl)c(Cl)c2)cc1 (centres undefined),20.6µM*,?,?,-37.5%,?,?
CN(Cc1ccccc1)C(=O)c1ccc([N+](=O)[O-])o1,0.5%,?,?,20µM*,-10.4%,i
CS(=O)(=O)c1ccc(C(=O)Nc2ccc(N3CCOCC3)cc2)c(Cl)c1,10.3%,i,8.2%,2.6%,12.3%,i
COc1ccc(-c2cc(=O)c3ccc(O)cc3o2)cc1,-16.4%,i,10.7%,1.9%,-14.7%,i
COc1ccc(-c2cn[nH]c2-c2ccc(OCc3ccc(F)cc3)cc2O)cc1OC,18.4µM*,?,14.1µM*,-30.4%,-27.9%,?
COC(=O)c1nc(N2CCN(S(=O)(=O)c3ccc(C)cc3)CC2)c2ccccc2n1,10.9%,·,·,·,3.2%,·
COc1ccc(-n2c(/C=C/c3cccc4ccccc34)nc3ccccc3c2=O)cc1Cl,·,?,-14.2%,-27.4%,·,?
